Where a chain is given by its changes, count along the chain named.

The values below come from article PMC8384837, “Expanding the binding specificity for RNA recognition by a PUF domain”.

Experiment in all cases: yeast three-hybrid, YBZ-1, SC-Leu-His + 0.5 mM 3-AT, 4 days
Conditions in all cases: tags: N-Gal4 AD-HA kept; label: inside an RPR1-promoter hybrid RNA with tandem MS2 sites; ssRNA

The target in test [1] is PUM1 PUF domain R5-GGR (Homo sapiens, UniProt Q14671 828-1176, C1007G;R1008G;Q1011R). An outline of the steps:
(§1)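 Sequencing with Illumina followed PCR amplification of the repeat regions from transformants grown four days on SC-Leu (input) or SC-Leu-His + 0.5 mM 3-AT (selection). The transformants were strain YBZ-1 with a LexA–MS2 coat fusion and a HIS3 reporter, carrying Pumilio-1 PUF domain libraries and matching RNA elements. The interaction score is the log change in variant frequency from input to selection, computed in log2 with a pseudocount of 1 for absent variants.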

Test [2] concerns the target PUM1 PUF domain R5-RHF (Homo sapiens, UniProt Q14671 828-1176, C1007R;R1008H;Q1011F). The essentials:
as §1

Test [3] has as its target PUM1 PUF domain R5-KPC (Homo sapiens, UniProt Q14671 828-1176, C1007K;R1008P;Q1011C). An outline of the steps: as §1
Test [4] has as its target PUM1 PUF domain R8-RFT (Homo sapiens, UniProt Q14671 828-1176, N1122R;Y1123F;Q1126T). The essentials:
as §1

The target in test [5] is PUM1 PUF domain R8-HWG (Homo sapiens, UniProt Q14671 828-1176, N1122H;Y1123W;Q1126G). The essentials:
as §1

Test [6] deals with T1, PUM1 PUF domain R6-HYL (Homo sapiens, UniProt Q14671 828-1176, N1043H;Q1047L).
T1 sequence: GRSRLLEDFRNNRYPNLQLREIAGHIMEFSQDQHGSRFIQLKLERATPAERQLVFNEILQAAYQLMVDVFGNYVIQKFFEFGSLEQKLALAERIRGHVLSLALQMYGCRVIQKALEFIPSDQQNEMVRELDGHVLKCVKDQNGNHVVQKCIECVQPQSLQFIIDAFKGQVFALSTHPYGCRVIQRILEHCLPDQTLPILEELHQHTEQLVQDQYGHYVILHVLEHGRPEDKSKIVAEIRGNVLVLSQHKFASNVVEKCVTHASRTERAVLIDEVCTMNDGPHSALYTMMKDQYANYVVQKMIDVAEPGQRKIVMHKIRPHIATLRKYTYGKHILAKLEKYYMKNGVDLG
An outline of the steps:
as §1

Test [7] deals with PUM1 PUF domain R8-YHR (Homo sapiens, UniProt Q14671 828-1176, N1122Y;Y1123H;Q1126R). An outline of the steps: as §1
Test [8] deals with PUM1 PUF domain R8-LYC (Homo sapiens, UniProt Q14671 828-1176, N1122L;Q1126C). An outline of the steps: as §1
In test [9] the target is PUM1 PUF domain R2-RVE (Homo sapiens, UniProt Q14671 828-1176, N899R;Y900V;Q903E). An outline of the steps: as §1
Test [10] concerns the target PUM1 PUF domain R4-PFN (Homo sapiens, UniProt Q14671 828-1176, N971P;H972F;Q975N). An outline of the steps: as §1
In test [11] the target is PUM1 PUF domain R1-KGS (Homo sapiens, UniProt Q14671 828-1176, S863K;R864G;Q867S). The essentials: as §1
Test [12] deals with T2, PUM1 PUF domain R6-EWC (Homo sapiens, UniProt Q14671 828-1176, N1043E;Y1044W;Q1047C).
T2 sequence: T1 sequence with H216E, Y217W, L220C
An outline of the steps: as §1

The target in test [13] is PUM1 PUF domain R7-RIQ (Homo sapiens, UniProt Q14671 828-1176, S1079R;N1080I;E1083Q). An outline of the steps:
as §1

Chain of PUM1 PUF domain R5-RHF (Q14671 828-1176 C1007R/R1008H/Q1011F): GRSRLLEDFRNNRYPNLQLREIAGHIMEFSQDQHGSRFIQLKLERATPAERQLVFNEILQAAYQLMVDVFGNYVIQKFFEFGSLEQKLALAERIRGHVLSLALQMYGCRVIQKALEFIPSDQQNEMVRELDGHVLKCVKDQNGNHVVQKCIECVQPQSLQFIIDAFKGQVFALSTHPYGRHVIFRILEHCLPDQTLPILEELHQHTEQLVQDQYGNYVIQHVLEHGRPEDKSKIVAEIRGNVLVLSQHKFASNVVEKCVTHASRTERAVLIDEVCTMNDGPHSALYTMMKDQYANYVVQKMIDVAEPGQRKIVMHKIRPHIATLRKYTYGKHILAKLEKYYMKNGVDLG
Chain of PUM1 PUF domain R8-RFT (Q14671 828-1176 N1122R/Y1123F/Q1126T): as the sequence (Q14671 828-1176 C1007R/R1008H/Q1011F) above, with R180C, H181R, F184Q, N295R, Y296F, Q299T counted along it
Chain of PUM1 PUF domain R5-GGR (Q14671 828-1176 C1007G/R1008G/Q1011R): as the sequence (Q14671 828-1176 C1007R/R1008H/Q1011F) above, with R180G, H181G, F184R counted along it
Chain of PUM1 PUF domain R8-HWG (Q14671 828-1176 N1122H/Y1123W/Q1126G): as the sequence (Q14671 828-1176 C1007R/R1008H/Q1011F) above, with R180C, H181R, F184Q, N295H, Y296W, Q299G counted along it
Chain of PUM1 PUF domain R1-KGS (Q14671 828-1176 S863K/R864G/Q867S): as the sequence (Q14671 828-1176 C1007R/R1008H/Q1011F) above, with S36K, R37G, Q40S, R180C, H181R, F184Q counted along it
Chain of PUM1 PUF domain R2-RVE (Q14671 828-1176 N899R/Y900V/Q903E): as the sequence (Q14671 828-1176 C1007R/R1008H/Q1011F) above, with N72R, Y73V, Q76E, R180C, H181R, F184Q counted along it
Chain of PUM1 PUF domain R8-YHR (Q14671 828-1176 N1122Y/Y1123H/Q1126R): as the sequence (Q14671 828-1176 C1007R/R1008H/Q1011F) above, with R180C, H181R, F184Q, N295Y, Y296H, Q299R counted along it
Chain of PUM1 PUF domain R4-PFN (Q14671 828-1176 N971P/H972F/Q975N): as the sequence (Q14671 828-1176 C1007R/R1008H/Q1011F) above, with N144P, H145F, Q148N, R180C, H181R, F184Q counted along it

Take “GGCUAGAACUAGUGGAUCCCCCGGCGCCCGGCGGCUCGAGCCCGGGUAAGUGUCAAUAGUCUGCAUGCCGCCGGGCGCCAUGCCUGCAGGUCGACUCUAGAAAACAUG”: the values for the binding signal in [1], in [2] and in test [3] were 4.92 log2 enrichment (interaction score), 2.99 log2 enrichment (interaction score) and 4.19 log2 enrichment (interaction score), respectively.
As to “GGCUAGAACUAGUGGAUCCCCCGGCGCCCGGCGGCUCGAGCCCGGGUAAGUGUUAAUAGUCUGCAUGCCGCCGGGCGCCAUGCCUGCAGGUCGACUCUAGAAAACAUG”, the figures for the binding signal in test [1] and in [2] were 1.88 log2 enrichment (interaction score) and 3.71 log2 enrichment (interaction score), respectively.
Regarding “GGCUAGAACUAGUGGAUCCCCCGGCGCCCGGCGGCUCGAGCCCGGGUAAGUGUAAAUAGUCUGCAUGCCGCCGGGCGCCAUGCCUGCAGGUCGACUCUAGAAAACAUG”, the binding signal in test [4] is 4.66 log2 enrichment (interaction score); in test [5] it was 4.47 log2 enrichment (interaction score); in [6], 3.8 log2 enrichment (interaction score).
Turning to “GGCUAGAACUAGUGGAUCCCCCGGCGCCCGGCGGCUCGAGCCCGGGUAAGCGUAAAUAGUCUGCAUGCCGCCGGGCGCCAUGCCUGCAGGUCGACUCUAGAAAACAUG”, the binding signal was 5.64 log2 enrichment (interaction score) in test [4], 4.11 log2 enrichment (interaction score) in test [5], 3.34 log2 enrichment (interaction score) in test [7] and 2.73 log2 enrichment (interaction score) in test [8].
Regarding “GGCUAGAACUAGUGGAUCCCCCGGCGCCCGGCGGCUCGAGCCCGGGUAAGUGUAAAGAGUCUGCAUGCCGCCGGGCGCCAUGCCUGCAGGUCGACUCUAGAAAACAUG”, the binding signal in [9] was 2.9 log2 enrichment (interaction score).
With “GGCUAGAACUAGUGGAUCCCCCGGCGCCCGGCGGCUCGAGCCCGGGUAAGUGUAUAUAGUCUGCAUGCCGCCGGGCGCCAUGCCUGCAGGUCGACUCUAGAAAACAUG”, the binding signal in test [10] is 6.39 log2 enrichment (interaction score).
For the sequence “GGCUAGAACUAGUGGAUCCCCCGGCGCCCGGCGGCUCGAGCCCGGGUAAGUGUAAAUUGUCUGCAUGCCGCCGGGCGCCAUGCCUGCAGGUCGACUCUAGAAAACAUG”, in test [11], the binding signal was 4.48 log2 enrichment (interaction score).
Still for that read-out and setting: then “GGCUAGAACUAGUGGAUCCCCCGGCGCCCGGCGGCUCGAGCCCGGGUAAGUGUAAAUCGUCUGCAUGCCGCCGGGCGCCAUGCCUGCAGGUCGACUCUAGAAAACAUG”, with 5.23 log2 enrichment (interaction score).
Turning to “GGCUAGAACUAGUGGAUCCCCCGGCGCCCGGCGGCUCGAGCCCGGGUAAGUGGAAAUAGUCUGCAUGCCGCCGGGCGCCAUGCCUGCAGGUCGACUCUAGAAAACAUG”, the binding signal in test [12] is 3.23 log2 enrichment (interaction score).
Consider “GGCUAGAACUAGUGGAUCCCCCGGCGCCCGGCGGCUCGAGCCCGGGUAAGUUUAAAUAGUCUGCAUGCCGCCGGGCGCCAUGCCUGCAGGUCGACUCUAGAAAACAUG”, for which the binding signal in test [13] is 4.25 log2 enrichment (interaction score).
